# From PubChem BioAssay (NCI)
# This is part of a sample that, as a whole, favours compounds with a hit. Of some 83,000 tested, about 20% had one in any assay.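 Percent growth is the endpoint: 0 to 100 indicates growth inhibition (40 means 60% inhibition), 0 means no net growth, and negative values indicate cell death.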 A number with no mark means an inactive call. Activity calls are given as the source filed them. Rule for the calls: active = growth percent below 10; inactive = the rest.
# System: SK-MEL-2 melanoma
# Test: NCI-60 one-dose screen, 48 h (100 = growth as untreated, 0 = no growth, -100 = all killed)
# Settings: 10 µM unless noted
row,SMILES,growth
1,Cc1nc(N)sc1C(=O)NCCO,12.8%
2,CCCCCCCCCCCCCCCCC(=O)O.CCCCCCCCCCCCCCCCCC(=O)O.CCCCCCCCCCCCCCCCCC(=O)O.CCCCCCCCCCCCCCCCCC(=O)O.CCCCCCCCCCCCCCCCCC(=O)O.CO[CH-]OC12COC1CC(O)C1(C)C(O)C(OC(C)O)C3=C(C)C(OC(=O)C(O)C([NH-])c4ccccc4)CC(O)(C(OC(=O)c4ccccc4)C21)C3(C)C.[Cu+].[Zn].[Zn].[Zn].[Zn].[Zn] (centres undefined),69.3%
3,O=S(=O)(O)CCI,102%
4,CC1(C)NCCC[C@]2(C)[C@H]3CC=C4[C@@H]5C[C@](C)(COC(=O)c6ccccc6C(=O)O)CC[C@]5(C)CC[C@@]4(C)[C@]3(C)CC[C@@H]12,83.5%
5,c1ccc2[nH]c(-c3ccc(OCCCCCOc4ccc(-c5nc6ccccc6[nH]5)cc4)cc3)nc2c1,64%
6,COc1nc(OC)nc(-c2cc(C(=O)c3ccc(Br)cc3)n3cc(C)cc(C)c23)n1,68.1%
7,CN1CCN(Cc2ccc(NC(=O)c3ccc(C#Cc4c(N)ncc5ccc(F)cc45)cc3)cc2C(F)(F)F)CC1,-40.3% (active)
8,CC(C)(C)OC(=O)N1C/C(=C\c2ccccc2)C(=O)/C(=C/c2ccccc2)C1,94.2%
9,O=C(CN1C(=O)NC(c2ccccc2)(c2ccccc2)C1=O)c1ccc(N2CCCC2)cc1,91.1%
10,C[C@H]1C[C@@H](n2cnc3c(N)nccc32)[C@H](O)[C@@H]1O,106%
11,Cc1nc2c(nnn2-c2ccccc2)c2nc(-c3ccccc3)oc(=O)c12,108%
12,COc1cc2oc(-c3ccc(NC(=O)c4ccccc4)cc3)cc(=O)c2c(OC)c1OC,92.1%
13,COc1cccc2c1n([O-])c1cccc(OC)c1[n+]2=O,71.5%
14,CC1C(=O)CCCC1=O,99%
15,Oc1ccccc1/C=N/N=C/c1c(O)ccc2ccccc12,92.4%
16,FC(F)(F)c1cccc(-c2[nH]ncc2-c2nnnn2-c2ccccc2)c1,78.3%
17,Nc1ccc(S(=O)(=O)c2ccc(NO)cc2)cc1,93.2%
18,Nc1ccc(S(=O)(=O)Nc2cc(F)cc(F)c2)cc1,94.5%
19,CC(C)(C)c1ccc([I+]c2ccc(C(C)(C)C)cc2)cc1,-2.7% (active)
20,O=C1NCCN1/N=C/c1c(Cl)nc2n1CCS2,70.2%
21,CC(=O)OCC1O[C@@H](OC(C)=O)[C@@H](NC(=O)NS(=O)(=O)c2ccccc2)C(OC(C)=O)[C@@H]1OC(C)=O (some centres undefined),-51.6% (active)
22,COc1ccc(Cn2cc3c(c2-c2ccccc2)CCc2cnoc2-3)cc1OC,48%
23,CCn1cc(C(=O)O)c(=O)c2cc(F)c(N3CCN(S(=O)(=O)c4ccc(Cl)cc4)CC3)cc21,43.8%
24,Cc1ccc(C(=O)Nc2ccc(CN3CCN(C)CC3)c(C(F)(F)F)c2)cc1C#Cc1cnc(N)c2ccc(C#N)cc12,25.1%

# System: EKVX NSCLC
# Test: as above
# Settings: 10 µM
row,SMILES,growth
1,Cc1ncc(C(=O)Nc2ccc(CN3CCN(C)CC3)c(C(F)(F)F)c2)cc1C#Cc1cnc(NC2CC2)c2ncccc12,-86% (active)
2,COc1cc(NC(C)CCCN)c2nccc(C)c2c1OC (centres undefined),99.4%
3,CCOC(=O)CCCCCCCCC(=O)OCC,118%
4,CCCCCCCCC/C(=N\NC(=O)c1ccncc1)c1ccc(O)c(O)c1O,34.5%
5,C/C=C(/C)C(=O)OC1C=C(CO)C(=O)C(OC(=O)C2(C)OC2C)C1C(C)C (centres undefined),-11.8% (active)
6,Cc1nc(NC(=O)NC2CCCCC2)sc1C(=O)NN,119%
7,COc1ccc(Cn2cc3c(c2-c2ccc(OC)cc2)CCc2cnoc2-3)cc1,49.4%
8,CCOC(=O)CSSCC(=O)OCC,105%
9,O=C(N/N=C/c1cc(Cl)ccc1O)C(=O)N/N=C/c1cc(Cl)ccc1O,69.2%
10,Nc1nc2c(c3cnccc13)C(c1cccc(Br)c1)Cc1cnccc1-2 (centres undefined),27.6%
11,COc1ccc(Cn2cc3c(c2-c2ccc(O)cc2)CCc2cnoc2-3)cc1,28.3%
12,COc1cccc(CNC(=O)c2cccc(C3CC(=O)c4c(cc(OC)c(OC)c4OC)O3)c2)c1 (centres undefined),72.4%
13,COc1nc(OC)nc(-c2cc(-c3cc(OC)c(OC)c(OC)c3)no2)n1,103%
14,O=C(N/N=C/c1ccccc1Cl)c1cccc2ccccc12,99.6%
15,CCCCCCCCCC[N+](C)(C)C,72.9%
16,Cc1nc2c(nnn2-c2ccccc2)c2nc(-c3ccc(Cl)cc3)oc(=O)c12,110%
17,Cc1nc(N)sc1C(=O)NCCO,113%
18,CCCCCCCCCCCCCCCCC(=O)O.CCCCCCCCCCCCCCCCCC(=O)O.CCCCCCCCCCCCCCCCCC(=O)O.CCCCCCCCCCCCCCCCCC(=O)O.CCCCCCCCCCCCCCCCCC(=O)O.CO[CH-]OC12COC1CC(O)C1(C)C(O)C(OC(C)O)C3=C(C)C(OC(=O)C(O)C([NH-])c4ccccc4)CC(O)(C(OC(=O)c4ccccc4)C21)C3(C)C.[Cu+].[Zn].[Zn].[Zn].[Zn].[Zn] (centres undefined),29.5%
19,O=S(=O)(O)CCI,119%
20,CC1(C)NCCC[C@]2(C)[C@H]3CC=C4[C@@H]5C[C@](C)(COC(=O)c6ccccc6C(=O)O)CC[C@]5(C)CC[C@@]4(C)[C@]3(C)CC[C@@H]12,86.7%

row,SMILES,growth
1,c1ccc2[nH]c(-c3ccc(OCCCCCOc4ccc(-c5nc6ccccc6[nH]5)cc4)cc3)nc2c1,87%
2,COc1nc(OC)nc(-c2cc(C(=O)c3ccc(Br)cc3)n3cc(C)cc(C)c23)n1,68.1%
3,CN1CCN(Cc2ccc(NC(=O)c3ccc(C#Cc4c(N)ncc5ccc(F)cc45)cc3)cc2C(F)(F)F)CC1,-59.1% (active)
4,CC(C)(C)OC(=O)N1C/C(=C\c2ccccc2)C(=O)/C(=C/c2ccccc2)C1,97.7%
5,O=C(CN1C(=O)NC(c2ccccc2)(c2ccccc2)C1=O)c1ccc(N2CCCC2)cc1,82.4%
6,C[C@H]1C[C@@H](n2cnc3c(N)nccc32)[C@H](O)[C@@H]1O,96.3%
7,Cc1nc2c(nnn2-c2ccccc2)c2nc(-c3ccccc3)oc(=O)c12,99.3%
8,COc1cc2oc(-c3ccc(NC(=O)c4ccccc4)cc3)cc(=O)c2c(OC)c1OC,90.8%
9,COc1cccc2c1n([O-])c1cccc(OC)c1[n+]2=O,45.6%
10,CC1C(=O)CCCC1=O,110%
11,Oc1ccccc1/C=N/N=C/c1c(O)ccc2ccccc12,72.1%
12,FC(F)(F)c1cccc(-c2[nH]ncc2-c2nnnn2-c2ccccc2)c1,52.6%
13,Nc1ccc(S(=O)(=O)c2ccc(NO)cc2)cc1,90.5%
14,Nc1ccc(S(=O)(=O)Nc2cc(F)cc(F)c2)cc1,80.4%
15,CC(C)(C)c1ccc([I+]c2ccc(C(C)(C)C)cc2)cc1,15.6%
16,O=C1NCCN1/N=C/c1c(Cl)nc2n1CCS2,111%
17,CC(=O)OCC1O[C@@H](OC(C)=O)[C@@H](NC(=O)NS(=O)(=O)c2ccccc2)C(OC(C)=O)[C@@H]1OC(C)=O (some centres undefined),96.4%
18,COc1ccc(Cn2cc3c(c2-c2ccccc2)CCc2cnoc2-3)cc1OC,46.5%
19,CCn1cc(C(=O)O)c(=O)c2cc(F)c(N3CCN(S(=O)(=O)c4ccc(Cl)cc4)CC3)cc21,78.1%
20,Cc1ccc(C(=O)Nc2ccc(CN3CCN(C)CC3)c(C(F)(F)F)c2)cc1C#Cc1cnc(N)c2ccc(C#N)cc12,53.4%
